The list is not random: actives were taken first. Their share in the collection is about 15%.
VP16 counter: counter-screen for ROR gamma inhibitors: Gal4-VP16 reporter; Drosophila S2 Gal4-VP16 UAS-luciferase, luminescence, 20 h; Potency, µM (top dose mostly 53.6 µM), without a hit: at the highest dose activity, negative = inhibition, usual class: inhibitors; 3.5% of 310,000 active; AID 2546;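 further: Gal4-VP16 expression switched on by copper sulfate through the metallothionein promoter; nearly all actives have a fitted effect of over 50% in size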
DT40 TDP1 no CPT: qHTS for Inhibitors of human tyrosyl-DNA phosphodiesterase 1 (TDP1): qHTS in cells in absence of CPT; DT40 Tdp1-/- hTDP1 cells, no CPT, ATP luminescence, 48 h; Potency, µM (top dose mostly 46.2 µM), without a hit: at the top dose activity change, negative = growth inhibition, hits mostly inhibitors; 15% of 420,000 active; further: nearly all actives have a fitted effect of over 55% in size
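Compound effects on proliferation are scored in DT40 Tdp1-/-;hTDP1 cells in the absence of CPT. ATP levels (CellTiter-Glo luminescence) are recorded after a ≥48 hr, 37 °C incubation.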
12-LOX inh: inhibitors of human 12S-lipoxygenase ALOX12; P18054; purified 12hLO, xylenol orange hydroperoxide absorbance; Potency, µM (doses to about 108 µM), inactives show top-dose activity change, negative = inhibition, hits mostly inhibitors; 1.1% of 580,000 active
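Purified human 12hLO at 150 nM in 25 mM Hepes, 0.01% Triton X-100, pH 7.0, preincubated 15 min at room temperature with compound. Reaction started with 40 uM arachidonic acid, 30 min at room temperature. Hydroperoxide measured by Fe-xylenol orange, 573/405 nm absorbance ratio.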
RORg inh: inhibitors of mouse ROR gamma transcriptional activity | P51450 | Drosophila S2 Gal4-RORgamma UAS-luciferase reporter, 20 h | Potency, µM (titrated, usually from 53.6 µM), inactives show at the highest dose activity change, negative = inhibition, usual class: inhibitors | 5.4% of 310,000 active | AID 2551; further: nearly all actives have a fitted effect of over 60% in size
Target sequence (P51450 whole entry, looked up, the tested form may be a part): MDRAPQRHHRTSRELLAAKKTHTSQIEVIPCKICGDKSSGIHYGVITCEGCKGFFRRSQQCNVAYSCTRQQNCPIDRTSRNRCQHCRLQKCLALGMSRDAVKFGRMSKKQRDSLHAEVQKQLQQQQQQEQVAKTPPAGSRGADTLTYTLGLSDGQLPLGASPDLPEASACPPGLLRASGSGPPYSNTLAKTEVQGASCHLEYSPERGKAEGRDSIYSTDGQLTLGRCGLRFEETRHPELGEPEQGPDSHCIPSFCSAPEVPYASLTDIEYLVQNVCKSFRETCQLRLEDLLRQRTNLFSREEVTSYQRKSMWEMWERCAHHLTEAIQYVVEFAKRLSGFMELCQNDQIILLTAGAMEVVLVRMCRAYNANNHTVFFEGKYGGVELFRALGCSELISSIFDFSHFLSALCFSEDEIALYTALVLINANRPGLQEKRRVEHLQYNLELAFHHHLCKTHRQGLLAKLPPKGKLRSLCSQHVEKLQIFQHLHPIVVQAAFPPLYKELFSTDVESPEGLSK
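Luciferase reporter read in Schneider cells carrying Gal4-RORγ (mouse) and UAS-Photinus luciferase; cells given compound 1 h before 700 uM copper sulfate induction, then incubated 20 h at ambient temperature.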
TDP1 cell CPT: growth inhibition of DT40 Tdp1-/-;hTDP1 cells with camptothecin (screen for TDP1 inhibitors); chicken DT40 Tdp1-/-;hTDP1 cells + 20 nM CPT, ATP luminescence, 48 h; Potency, µM (series often up to 46.2 µM), without a hit: at the highest dose activity change, negative = growth inhibition, most hits filed as inhibitors; 12% of 420,000 active; AID 686979; further: nearly all actives have a fitted effect of over 55% in size
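Chicken DT40 Tdp1-/- cells complemented with human TDP1, 400 cells/well, exposed to compounds plus 20 nM camptothecin for at least 48 h at 37 C; viability read as ATP content by CellTiter-Glo luminescence.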
ELG1 DNA repair: ELG1-dependent DNA repair inhibition; 2.3% of 330,000 active; AID 504467; HEK293T ELG1-luciferase reporter, luminescence, 16 h; DNA damage induced by 5-fluorouridine; Potency, µM (doses to about 46.1 µM), without a hit: top-dose activity change, negative = inhibition, most hits filed as inhibitors; further: nearly all actives have a fitted effect of over 55% in size
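HEK293T cells expressing luciferase-tagged ELG1 (2,000/well) received 5-Fluorouridine plus compound or DMSO for 16 hr at 37 °C. Luciferase was read by ONE-Glo luminescence after 30 min at room temperature.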
* marks the source's active call; other numbers are inactive results; ? = inconclusive; . = no result given; [ ] = another dose, or the depositor's remark. The call rests on the fitted dose curve; in most records, active means well fitted curve in the direction sought with a large enough effect; inconclusive means small, poorly fitted or top-dose-only effect, or another doubt; inactive means no such curve, though single readings can be large; an effect the other way counts as inactive or inconclusive. On the % scale 0 is the no-effect control and ±100 the full control effect; potency means the concentration at half of the fitted maximal effect.

SMILES	VP16 counter	DT40 TDP1 no CPT	12-LOX inh	RORg inh	TDP1 cell CPT	ELG1 DNA repair
CC(C)CCN1CCC(O)(c2csc(CN3CCN(c4ccccn4)CC3)n2)CC1	.	.	64.8%[176 µM]	.	.	.
COc1ccc(/C=C/C(=O)NC(=S)Nc2ccccn2)cc1	-28.1%	3.2%	234.5%	?	-2.9%	?
S=C(NCCc1ccccc1)N1CCC2CC1c1cc(-c3ccc4c(c3)OCO4)ccc12 (centres undefined)	.	9.2µM*	28.2µM*	.	8.2µM*	.
O=C(NCC1Cn2cccc2C(=O)N1Cc1ccccc1)c1ccc2ccccc2n1 (centres undefined)	.	.	55.8%	.	.	.
COC(=O)CCCn1cc(CN2CC(N3CCN(Cc4cccc(C)c4)CC3)CS2(=O)=O)nn1 (centres undefined)	.	-18.2%	7.08µM*	.	-2.6%	.
CC(C)(C)NC(=S)Nc1ccc(Br)cc1	-84.4%	?	-8.1%	2µM*	?	24.0%
COc1ccccc1Nc1nc(-c2c[nH]c(C(=O)N3CCCC3)c2)cs1	.	.	-20.6%	.	.	.
COc1cc(-c2cc(NC=O)c3ncc(-c4cccc(C(F)(F)F)c4)n3c2)cc(OC)c1OC	.	10.3µM*	-1.5%	.	8.2µM*	.
Cc1ccc(C)c(/C=N/NC(=S)NC(C)C)c1	3.16µM*	5.8µM*	-27.7%	2.24µM*	5.8µM*	2.2%
Cc1ccc(C(C)C)c(OCC(O)CN2CCN(CCO)CC2)c1 (centres undefined)	-4.2%	-8.1%	10µM*	-31.2%	-16.5%	0.3%
COc1ccc(-c2nc(SC(C)C(=O)NCC3CCCO3)n[nH]2)cc1 (centres undefined)	.	9.2µM*	-6.1%	.	8.2µM*	-10.7%
Cc1ccc(OCC(=O)Nc2ccc3[nH]ncc3c2)cc1C	.	.	13.6%	.	.	.
O=C(NC1CC1)c1cccc2c1C(=O)c1ccc(N3CCC(N4CCCCC4)CC3)cc1S2(=O)=O	.	-27.3%	-21.4%	.	-2.2%	.
CC(C)(C)c1ccc(C(=O)N2CCC2(C)C(=O)NCC(F)(F)F)cc1 (centres undefined)	.	?	10.1%	.	?	.
FC(F)(F)c1cccc(N2CCN(Cc3nnc(-c4ccc5c(c4)OCO5)o3)CC2)c1	.	16.4µM*	-17.1%	.	?	.
Cn1cncc1C(=O)N1CCCn2ccnc2C1c1ccccc1 (centres undefined)	.	.	58.5%	.	.	.
COc1ccc(C(=O)OCc2nc(N)nc(Nc3ccccc3C)n2)cc1OC	5.2%	?	5.5%	17.8µM*	?	?
CCOc1ccccc1C1CC(=O)NC(C)=C1C(=O)OC1CCCCCC1 (centres undefined)	.	16.4µM*	0.0%	.	20.6µM*	.
CCOc1ccc(-n2c(N)c(C(=O)NCc3ccco3)c3nc4ccccc4nc32)cc1	1.3%	18.4µM*	.	?	20.6µM*	-19.6%
Cc1nn(-c2ccccc2)c(C)c1C(=O)Nc1nnc(-c2ccco2)o1	-16.6%[0.365 µM]	?	0.0%	0.355µM*	?	6.3%
CCOC(=O)N(C)c1c(CC)nc2c(OCc3ccc(Cl)cc3Cl)cccn12	.	23.1µM*	-27.2%	.	?	.
OC(CN1CCCCC1)CN(c1ccccc1)c1ccccc1 (centres undefined)	-4.0%	25.9µM*	12.1%	6.4%	?	-12.8%
CCOC(=O)C1C(=O)C=C(c2ccc(F)cc2)CC1c1c(F)cccc1Cl (centres undefined)	.	.	-26.3%	.	.	.
COc1ccc(C(C(=O)NC(C)(C)C)n2c(-c3ccc(=O)[nH]c3)nc3ccccc32)cc1 (centres undefined)	.	8.2µM*	-9.3%	.	9.2µM*	.
COc1ccc(/C=C/C(=O)Nc2cc(S(=O)(=O)N3CCOCC3)ccc2OC)cc1	.	-16.2%	?	.	-27.3%	?
SMILES	VP16 counter	DT40 TDP1 no CPT	12-LOX inh	RORg inh	TDP1 cell CPT	ELG1 DNA repair
CCOc1cccc2cc(-c3cc(=O)oc4cc(OCC(=O)OC(C)(C)C)ccc34)c(=O)oc12	.	.	1.0%	.	.	.
O=S1(=O)CCN2C(c3cccc(Br)c3)=CSC2=N1	.	.	22.4µM*	.	.	.
O=S(=O)(Cc1ccccc1)Cc1cc(Cl)c2c(c1)OCO2	.	.	-0.2%	.	.	.
CCOC(=O)c1c(C)nn(-c2ccc(NC(=O)c3c(C)noc3C)cc2)c1C	-12.9%	?	.	?	?	?
CNC(=O)[C@@H]1CN(C(=O)c2ccc(C)[nH]c2=O)C[C@H]1c1nc(COC)no1	.	.	48.2%	.	.	.
CCC(C)OC(=O)C1=C(C)NC(=O)CC1c1ccccc1OC (centres undefined)	1.0%	10.3µM*	2.1%	-4.6%	8.2µM*	-4.7%
CCS(=O)(=O)N1CCCOCCNC(=O)[C@@H]2CCC[C@@H]21	.	.	47.9%	.	.	.
NC(CCc1ccccc1)c1csc(Nc2ccc(C(=O)NCCO)cc2)n1 (centres undefined)	.	23.1µM*	-12.5%	.	?	.
COc1ccc(NS(=O)(=O)c2cc(NC(=O)Cc3n[nH]c(=O)c4ccccc34)ccc2OC)cc1	.	0.2%	17.8%	.	-7.9%	.
CCC12CN(CC#N)CC(C)(CN(CC#N)C1)C2=O	.	.	-1.0%	.	.	.
CNCC(O)CN(c1ccccc1)c1ccccc1 (centres undefined)	2.8%	?	-5.0%	39.9%	?	-2.8%
COc1ccc(-c2nn3c(=O)c(C)nnc3s2)cc1	-3.2%	11.0%	.	12.6%	-3.3%	?
Cc1c(Cl)cccc1NC(=O)N1Cc2cccn2-c2ccccc21	.	.	-38.5%	.	.	.
CC(=O)c1ccc(N2CCN(C(=O)/C=C/c3ccc(S(=O)(=O)N4CCOCC4)cc3)CC2)cc1	1.6%	14.6µM*	1.7%	-7.0%	18.4µM*	?
CCOC(=O)Cc1csc(NC(=O)c2cc(-c3ccncc3)nc3ccccc23)n1	.	?	?	.	16.4µM*	?
O=C(CCS(=O)(=O)Cc1ccc(Cl)cc1)NCCCN1CCN(c2ccccc2F)CC1	-11.3%	?	11.1%	0.5%	11.2µM*	?
Cc1noc(C)c1CCC(=O)Nc1nc(C(C)C)cs1	.	.	9.0%	.	.	.
CCOC(=O)c1cnc2ccc(OCC)cc2c1Nc1cc(C)ccc1OC	.	.	-24.0%	.	.	.
